Compound activity: PubChem BioAssay, Sanford-Burnham Center for Chemical Genomics
Hits are enriched below; roughly 6.3% of the tested compounds scored in any of these assays.
tim23-1 inh: growth inhibitors of tim23-1 mutant yeast, primary screen, luminescence, uHTS; S. cerevisiae tim23-1 growth, BacTiter-Glo luminescence, 24 h; inhibition, % at 20 µM; AID 463212, 2010; 330,000 compounds, 1.3% hits;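 active = growth inhibition of the mutant yeast at or above 50%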;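 note: temperature-sensitive mutant grown at 25 °C; plate controls were DMSO-treated mutant yeast for no effect and medium wells lacking yeast for full effect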
tim10-1 inh: growth inhibitors of tim10-1 mutant yeast, primary screen, luminescence, uHTS | S. cerevisiae tim10-1 ts strain growth, BacTiter-Glo, 24 h | inhibition, % at 20 µM | 330,000 compounds, 2.2% hits | AID 463190, 2010;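 active = inhibition of at least 40%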;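 note: mutant grown at 25 °C; 0% = DMSO wells with yeast and 100% = wells holding no yeast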
TIM10 inh: growth inhibitors of isogenic TIM10 control yeast, primary screen, counter-screen for tim10-1 yeast inhibitor project, luminescence, uHTS; S. cerevisiae TIM10 strain growth, BacTiter-Glo luminescence, 24 h; inhibition, % at 10 µM; 330,000 compounds, 1.4% hits; AID 463195, 2010;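 active = inhibition of 40% or more at the single tested concentration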;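 note: wild-type TIM10 isogenic control strain grown at permissive 25 °C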
MPTP inh: mitochondrial permeability transition pore inhibitors, primary screen, biochemical, isolated mouse mitochondria, absorbance; Ca2+ swelling absorbance, 30 min; 360,000 compounds, 1.4% hits; inhibition, % at 10 µM; AID 602449, 2012;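 active = inhibition of 50% or more, scaled per plate between neutral and stimulator controls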;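 note: 0% = DMSO wells given calcium and 100% = 1 mM EGTA wells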
Mdm2 MdmX PPI: inhibitors of human Mdm2-MdmX association, primary screen, cell-based, luminescence, split luciferase, SaOS-2, uHTS | SaOS-2 split-luciferase Mdm2/MdmX complementation | 330,000 compounds, 3% hits | Protein Mdm4 (Homo sapiens) + E3 ubiquitin-protein ligase Mdm2 (Homo sapiens), … | inhibition, % at 8 µM;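 active = inhibition of at least 50% at 8 µM in the primary screen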
Target sequence (O15151 whole entry, looked up): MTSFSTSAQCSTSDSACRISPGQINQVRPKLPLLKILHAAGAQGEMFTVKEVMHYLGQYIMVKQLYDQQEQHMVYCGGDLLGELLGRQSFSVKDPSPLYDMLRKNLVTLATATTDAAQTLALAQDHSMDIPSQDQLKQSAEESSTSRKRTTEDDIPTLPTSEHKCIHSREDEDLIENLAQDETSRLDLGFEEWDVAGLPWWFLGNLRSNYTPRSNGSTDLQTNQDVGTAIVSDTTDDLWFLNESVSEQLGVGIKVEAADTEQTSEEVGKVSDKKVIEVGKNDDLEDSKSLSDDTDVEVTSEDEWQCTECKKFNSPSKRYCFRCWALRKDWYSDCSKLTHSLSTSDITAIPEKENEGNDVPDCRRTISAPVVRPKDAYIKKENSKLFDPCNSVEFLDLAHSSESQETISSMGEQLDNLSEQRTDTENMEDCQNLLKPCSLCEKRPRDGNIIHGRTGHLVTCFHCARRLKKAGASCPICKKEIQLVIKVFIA
Target sequence (Q00987 whole entry, looked up): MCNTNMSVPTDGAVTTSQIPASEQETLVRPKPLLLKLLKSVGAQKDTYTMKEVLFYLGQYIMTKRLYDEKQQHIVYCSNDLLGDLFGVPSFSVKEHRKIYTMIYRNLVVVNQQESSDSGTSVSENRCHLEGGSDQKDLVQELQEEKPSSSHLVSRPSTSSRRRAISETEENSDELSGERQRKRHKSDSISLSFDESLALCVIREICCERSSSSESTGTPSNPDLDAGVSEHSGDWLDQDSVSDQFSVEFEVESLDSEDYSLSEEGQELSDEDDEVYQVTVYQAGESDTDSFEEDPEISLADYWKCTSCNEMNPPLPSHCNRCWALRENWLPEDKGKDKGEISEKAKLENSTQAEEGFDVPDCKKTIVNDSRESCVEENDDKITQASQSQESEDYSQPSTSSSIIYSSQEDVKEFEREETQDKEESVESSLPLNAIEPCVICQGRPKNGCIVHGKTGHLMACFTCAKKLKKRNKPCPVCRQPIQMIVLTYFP
tim10-1 conf: growth inhibitors of tim10-1 mutant yeast, confirmation, single concentration, luminescence, S. cerevisiae. shares compounds with tim10-1 inh. inhibition, % at 20 µM. 7,400 compounds, 56% hits. S. cerevisiae tim10-1 ts strain growth, BacTiter-Glo, 24 h;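 active = inhibition of yeast growth at or above a set limit in either of two repeat tests at 20 µM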;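 note: tim10-1 mutant grown at permissive 25 °C to find synthetic lethal compounds; 0% = DMSO yeast wells and 100% = medium wells without yeast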
tim10 confirm: growth inhibitors of wild-type TIM10 yeast, confirmation, counter-screen for tim10-1 synthetic lethality project, single concentration, luminescence, S. cerevisiae. shares compounds with TIM10 inh. S. cerevisiae tim10 strain growth, BacTiter-Glo luminescence, 24 h. inhibition, % at 10 µM. 4,600 compounds, 63% hits;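 active = inhibition of yeast growth at or above a set limit in either of two replicates at 10 µM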;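 note: this counterscreen used the strain with wild-type TIM10; 0% = yeast with DMSO and 100% = medium wells lacking yeast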
tim23-1 confirm: tim23-1 mutant yeast growth inhibitors, confirmation, luminescence, single concentration; shares compounds with tim23-1 inh; S. cerevisiae tim23-1 growth, BacTiter-Glo luminescence, 24 h; inhibition, % at 20 µM; 4,400 compounds, 83% hits;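 active = inhibition above about 39% in either of two replicate wells at 20 µM, limit read from the data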;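 note: temperature-sensitive tim23-1 mutant grown at 25 °C; 0% = DMSO wells with yeast and 100% = medium wells without yeast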
* marks the source's active call; other numbers are inactive results; x = not tested or not shown.

SMILES	tim23-1 inh	tim10-1 inh	TIM10 inh	MPTP inh	Mdm2 MdmX PPI	tim10-1 conf	tim10 confirm	tim23-1 confirm
CCOC(=O)C1=C(C)N=C2SC(C(=O)OC)=CC(=O)N2C1c1ccc(OC)cc1 (stereo unspecified)	74.8*	68.9*	71.2*	-1.8	-1.6	78.5*	75.3*	60.2*
CN(/N=C/c1ccc(O)cc1O)c1ncc(C(F)(F)F)cc1Cl	61.7*	45.3*	11.4	4.4	22.7	25.0	x	56.4*
O=C(NCC(c1cccs1)N1CCOCC1)c1cccc([N+](=O)[O-])c1 (stereo unspecified)	6.2	8.2	7.8	-1.0	21.5	x	x	x
COc1ccc(CNC(=O)c2cn(Cc3ccc(S(=O)(=O)N(C)C)cc3)c(=O)s2)cc1	x	x	x	-0.9	x	x	x	x
CCCN1C(=O)/C(=C2\SC(N3CCCCC3)=NC2=O)c2ccccc21	50.3*	41.9*	29.9	-0.4	-32.2	31.8*	x	47.8*
CS(=O)(=O)c1ccc(Cl)c(NC(=O)CN2CCN(S(=O)(=O)/C=C/c3ccccc3)CC2)c1	x	x	x	-1.5	x	x	x	x
CC/C(=N\NC(=S)Nc1ccc(OC)cc1)c1ccc(OC(F)F)cc1	52.8*	53.7*	34.0	-6.0	19.4	46.5*	x	43.4*
CCc1nc2sc3ccccc3c(=O)c2c(=O)n1Cc1ccc(OC)cc1	53.3*	40.1*	17.1	5.9	5.2	30.5*	x	41.2*
CC(=O)Oc1ccc2c(=O)c(-c3nc4ccccc4s3)coc2c1	65.0*	69.3*	86.2*	5.6	-83.6	23.5	49.2*	71.5*
N/C(=N\OC(=O)c1ccoc1)c1ccc(Br)cc1	80.7*	59.4*	70.6*	0.0	-45.7	53.6*	64.0*	84.2*
COc1cc(C)nc(NCc2ccccc2)n1	6.0	16.1	9.3	2.1	-8.4	x	x	x
Cc1cccc(N2C(=O)CC(N3CCC(c4nc5ccccc5[nH]4)CC3)C2=O)c1 (stereo unspecified)	17.3	35.1	13.9	0.9	-1.0	x	x	x
Oc1c(Cl)cc(Cl)cc1/C=N/c1nc(-c2ccc(Cl)cc2)cs1	40.8	34.3	28.0	0.4	1.4	x	x	x
O=C(Oc1ccccc1C(=O)Nc1ccccc1)c1ccc(Br)c([N+](=O)[O-])c1	61.4*	47.3*	52.5*	7.7	8.0	51.0*	35.2*	74.2*
COC(=O)c1ccccc1NC(=S)NC(=O)c1ccc2c(c1)OCO2	72.2*	63.0*	61.7*	-1.1	16.0	40.8*	45.0*	39.3*
Cc1ccccc1NC(=S)N=Nc1c(O)n(C)c2ccc(S(=O)(=O)N3CCOCC3)cc12	12.1	9.6	17.1	0.8	43.5	x	x	x
COCCCNC(=O)c1cc(OC)c(OC)c(OC)c1	15.0	-4.7	-1.8	-2.3	21.5	x	x	x
c1ccc(Cn2nnc3c(N4CCN(Cc5ccc6c(c5)OCO6)CC4)ncnc32)cc1	15.6	26.3	25.3	-2.0	27.8	x	x	x
COc1ccc(/C=C/C(=O)c2ccc(Cl)s2)cc1O	68.5*	53.0*	68.1*	7.5	-18.8	53.9*	44.0*	81.3*
O=C(Nc1ccc(Cl)c(Cl)c1)N1N=CCC1c1ccccc1 (stereo unspecified)	52.3*	56.4*	32.8	0.0	-9.1	45.6*	x	57.4*
Nc1ncnc2c1ncn2[C@@H]1O[C@H](COP(=O)(O)O)[C@@H](O)[C@H]1O	83.8*	87.3*	76.3*	0.0	9.4	84.6*	65.9*	90.4*
CCCc1[nH]nc2c1C(c1ccc(OC)cc1OC)C(C#N)=C(N)O2 (stereo unspecified)	51.2*	44.0*	47.3*	-1.6	4.4	36.3*	37.5*	50.5*
O=Nc1c(-c2cccc([N+](=O)[O-])c2)nc2ncccn12	89.1*	91.3*	83.8*	2.1	42.9	91.2*	98.0*	72.8*
